# Compound activity deposited in PubChem by Emory University Molecular Libraries Screening Center.
# This is one part of a sample in which hits are shown more often than they occur.
# Measles inh – inhibitors of measles virus growth in infected cells; infected Vero cells, GFP fluorescence, 64 h; hits give low values; z-score (no concentration beside the values); actives 0.1% (n = 33,000); in the data active = z-score below about -3
# Numbers without * were called inactive.
SMILES,Measles inh
O=C1C2C3CCC(C3)C2C(=O)N1c1ccccc1F (stereo unspecified),-0.46
CCOc1ccc(-n2ccnc2SCC(=O)Nc2cccc(C)c2C)cc1,0.83
CCN1CCN(c2cc(C)c3cc(NC(=O)Cc4cccc(C)c4)ccc3n2)CC1,-1.5
COc1ccc(Nc2cc(NCCO)c([N+](=O)[O-])c3nonc23)cc1,1.1
COc1ccc(Nc2nc(-c3ccc(C)cc3)nc3ccccc23)cc1OC,-1.9
Cc1nc2sc3c(c2c(=O)[nH]1)CCC3,0.5
CCc1ccc(C2C(C(=O)OC)=C(N)OC3=C2C(=O)CC(C)(C)C3)cc1 (stereo unspecified),-0.83
COCCn1c(=O)[nH]c2cc(C(=O)NCCN3CCN(c4ccccc4)CC3)ccc2c1=O,-3.6*
CCc1ccccc1N(CC)C(=O)Cc1c(C(=O)O)[nH]c2ccc(Cl)cc12,0.64
CCc1cccc(N=c2oc3ccc(Br)cc3cc2C(=O)Nc2nccs2)c1,1.5
O=C(Nc1ccc2oc(-c3ccccc3Br)nc2c1)c1cc([N+](=O)[O-])ccc1Cl,-1.1
COc1cc(Br)c(C2Nc3ccccc3NC3=C2C(=O)CC(c2cccs2)C3)cc1OC (stereo unspecified),0.61
O=[N+]([O-])c1cccc(-c2nc(=S)c3c(n2CCCO)CCCC3)c1,0.37
CC(=O)NC1=NN(C(C)=O)C(C)(c2ccccc2OC(C)=O)S1 (stereo unspecified),1.4
O=c1c(-c2ccccc2Cl)coc2cc(OCc3ccccc3Cl)ccc12,-0.75
COCCOC(=O)C1=C(C)NC2=C(C(=O)CC(c3cccc(OC)c3)C2)C1c1coc2ccc(Cl)cc2c1=O (stereo unspecified),-0.28
O=C1CC(Sc2ccc([N+](=O)[O-])cc2)C(=O)N1c1cccc(N2C(=O)CC(Sc3ccc([N+](=O)[O-])cc3)C2=O)c1 (stereo unspecified),0.38
CCOc1ccc(NC(=O)CC23CC4CC(CC(C4)C2)C3)cc1,-0.82
Cc1onc(-c2ccccc2)c1C(=O)Nc1nc2ccccc2[nH]1,-0.54
CCOc1ccc2[nH]c(C)c(CN(C)Cc3ccccc3)c(=O)c2c1,-0.13
COc1ccc([N+](=O)[O-])cc1NC(=O)c1cccc(F)c1,-5.2*
O=C(O)C1CCCN1C(=O)c1ccc(N2C(=O)C3C4C=CC(C4)C3C2=O)cc1 (stereo unspecified),0.5
O=C(c1ccco1)N1CCN(c2nc3ccccc3c(=O)n2-c2ccc(Cl)cc2)CC1,1.9
FC(F)(F)c1cc(-c2cccs2)nc2nc(=S)[nH]n12,0.01
Cc1ccc(NC(=O)C(c2ccccc2)N2CC(=O)Nc3ccccc32)cc1 (stereo unspecified),-0.89
SMILES,Measles inh
CCCCOC(=O)c1ccccc1N1C(=O)C2C3CCC(C3)C2C1=O (stereo unspecified),-0.03
COCCCNC(=O)c1ccc2c(=O)n(CCOC)c(=O)[nH]c2c1,0.63
O=C(CCCCCn1c(=S)[nH]c2ccsc2c1=O)N1CCCC1,1.1
CC1(C)C(=O)N(Cc2ccccc2)c2ccccc2N1C(=O)c1ccc(Br)cc1,-4*
CCOC(=O)C1CCN(c2nc3ccc(CC)cc3s2)CC1,-0.36
COc1cc2c(c(OC)c1OC)C(c1ccccc1[N+](=O)[O-])CC(=O)N2 (stereo unspecified),-0.53
C=C1CSc2nc(=O)c3c4c(sc3n21)CCC4,-3.1*
CC(C)(C)c1cc(Br)ccc1OCCCN1CCOCC1,-3.3*
CCCCN(CCCC)S(=O)(=O)c1cc(Br)cc2c1N(C(C)=O)CC2,-0.06
Fc1ccc(Oc2nc(Nc3cccc(Cl)c3)nc(N3CCOCC3)n2)cc1,-0.65
CC(=O)c1ccc(NC(=O)c2ccc(NS(=O)(=O)c3c(C)noc3C)cc2)cc1,-0.94
COc1ccc(OC(=O)c2ccc(N3C(=O)C4C5CCC(C5)C4C3=O)cc2)cc1 (stereo unspecified),0.48
COc1ccccc1NC(=O)c1cccc([N+](=O)[O-])c1,-0.86
COc1ccc(C2=CC(c3ccc(Br)cc3)n3ncnc3N2)cc1 (stereo unspecified),-0.34
CCCNc1ccc(C(=O)O)cc1[N+](=O)[O-],-0.23
Cc1ccc(C)c(CN2C(=O)C(C(C)C(=O)NCc3ccc4c(c3)OCO4)Sc3ccccc32)c1 (stereo unspecified),-0.65
CC(=O)Oc1cccc2cccnc12,-0.4
COc1ccc(Cc2nc(C)cc(Cl)n2)cc1Cl,-3.8*
COc1cc(C(=O)c2ccccc2)c([N+](=O)[O-])cc1OC,-3*
CCCCCSc1nc2ccccc2[nH]1,-0.16
O=C(COC(=O)c1ccc2c(c1)C(=O)N(c1ccccc1Cl)C2=O)c1cccc([N+](=O)[O-])c1,0.75
Cc1ccc(NC(=O)C2C3NC(=S)NC2(C)Oc2ccc(Br)cc23)c(C)c1 (stereo unspecified),-3.3*
CCN(Cc1ccccc1)S(=O)(=O)c1cc(Br)cc2c1N(C(C)=O)CC2,-5.6*
